Laboratory results: PubChem BioAssay (NCI)
About 83,000 compounds went through this panel and 20% of them were active in at least one assay; those are over-represented in the sample as a whole.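 Each cell line was grown in a 96-well plate and treated with one concentration of compound for 48 hours. Values below 10 were considered active.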 A number with no mark means an inactive call. The source made the active and inactive calls.

Key:
Experiment in all cases: NCI-60 one-dose screen, 48 h (100 = growth as untreated, 0 = no growth, -100 = all killed)
Settings in all cases: 10 µM unless noted
[1] = test system: SK-MEL-2 melanoma
[2] = test system: EKVX NSCLC
[3] = test system: SN12C renal
[4] = test system: UO-31 renal
[5] = test system: TK-10 renal
[6] = test system: ACHN renal
[7] = test system: CAKI-1 renal
[8] = test system: A498 renal
[9] = test system: CCRF-CEM leukemia
[10] = test system: MOLT-4 leukemia

Structure (SMILES) | growth [1] [%] | growth [2] [%] | growth [3] | growth [4] | growth [5] [%] | growth [6] | growth [7] | growth [8] | growth [9] | growth [10]
CCCC(CCC)(C(N)=O)C(=O)O | 120 | 105 | 102% | 92.2% | 115 | 103% | 95.3% | 104% | 103% | 113%
CCn1c(Cc2ccccc2Nc2c(Cl)cccc2Cl)nnc1SCC(=O)Nc1cccc(OC)c1 | 91.5 | 77.7 | 66.6% | 68.6% | 82.8 | 88.7% | 84.6% | 40.9% | 73.1% | 54.3%
CCOC(=O)N1C2CCC(C2)N1C(=O)OCC | 99 | 113 | 105% | 95.6% | 94.7 | 106% | 106% | 115% | 100% | 93%
Nc1c(C(=O)Nc2cccc(Cl)c2)sc2nc3c(cc12)C(=O)CCC3 | 69.7 | 58.2 | 54.4% | 57.1% | 65 | 54.2% | 40.3% | 49.3% | 13.5% | 57.1%
CC(C)(C)c1nn(-c2ccccc2)c2c1C(=O)CSC(c1ccc3c(c1)OCO3)N2 (stereo not given) | 101 | 80.2 | 91.3% | 74.8% | 103 | 107% | 81.4% | 113% | 98.1% | 86%
COc1ccc(C(=O)C(CN(C)C)c2ccc(OC)cc2)cc1 (stereo not given) | 75.1 | 90.7 | 62.5% | 67.9% | 52 | 54.1% | 73.9% | 64.4% | 3.8% (active) | 52.9%
CN(C)CCCn1c(=O)c2cc([N+](=O)[O-])ccc2c2cnc3[nH]ccc3c21 | 53.7 | 62.2 | 47% | 33.1% | 50.5 | 27.9% | 79.5% | 39.5% | -26.4% (active) | 8.62% (active)
C=C(C)[C@@H]1CC[C@]2(C(=O)NC(COC(=O)C(Cl)Cl)(COC(=O)C(Cl)Cl)COC(=O)C(Cl)Cl)CC[C@]3(C)[C@H](CC[C@@H]4[C@@]5(C)CC[C@H](OC(C)=O)C(C)(C)[C@@H]5CC[C@]43C)[C@@H]12 | 76.5 | 57.7 | 37% | 55.4% | 75.8 | 51.1% | 48.4% | 99.5% | 18.3% | 6.2% (active)
C=C1C[C@@]2(C)C(CC[C@]3(C)C2CC=C2C4CC(C)(C)C[C@@H](OC(=O)/C(C)=C\C)[C@]4(C(=O)O)CC[C@]23C)C(C)(C)C1=O (stereo not given in full) | 18.8 | 31.7 | 6.55% (active) | -74.6% (active) | 17.2 | -83.8% (active) | -7.09% (active) | -17.4% (active) | 2.34% (active) | 7.64% (active)
